IDE cell inh – inhibitors of human insulin-degrading enzyme in cells; HEK cells, FAbetaB cleavage, fluorescence polarization; AID 434962; P14735; inhibition, % at 5.59 µM; 320,000 compounds, 0.41% hits;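 active = percent inhibition above the average of all tested compounds plus 3 SD, set per screening campaign, cut at about 16% in these data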;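 also: IDE supplied by intact live HEK cells; FP after avidin binding of uncleaved biotin substrate so inhibition keeps polarization high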
ALR H2O2 inh – inhibitors of human sulfhydryl oxidase ALR. P55789. 290,000 compounds, 3.8% hits. inhibition, % (concentration not given with the values). purified ALR, DTT oxidation, H2O2 HRP-luminol luminescence;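 active = mean replicate inhibition above about 79%, with every replicate also reaching it, limit read from the data; inconclusive = only one of the two criteria met; inactive = mean below limit and not every replicate reaching it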
Target sequence (P55789 whole entry, looked up): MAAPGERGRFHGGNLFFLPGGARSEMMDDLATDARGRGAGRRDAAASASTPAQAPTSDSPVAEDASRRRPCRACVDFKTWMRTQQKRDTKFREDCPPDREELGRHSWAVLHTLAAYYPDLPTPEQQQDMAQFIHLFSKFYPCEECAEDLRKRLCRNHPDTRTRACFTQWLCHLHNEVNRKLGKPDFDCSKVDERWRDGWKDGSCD
IDE act – activators of human insulin-degrading enzyme in cells | HEK cells, FAbeta-B cleavage, fluorescence polarization; 0% vehicle, 100% cell-free pure enzyme wells | activation, % at 5.96 µM | 340,000 compounds, 0.073% hits;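 active = activation above the mean of all tested compounds plus 3 SD, set per screening campaign, cut at about 17% in these data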
M18AAP inhibitor – blocks P. falciparum M18 aspartyl aminopeptidase. 290,000 compounds, 1.2% hits. inhibition, % at 7.35 µM. recombinant PfM18AAP, H-Glu-NHMec fluorogenic cleavage;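 active = inhibition above the campaign mean inhibition over all tested compounds plus 3 SD, cut at about 28% in these data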
PolyA inhibitor – blocks polyadenylation in yeast reporter cells; S. cerevisiae SKY197-pL101 polyadenylation reporter, beta-gal luminescence; efflux-impaired pdr1/pdr3 knockout yeast; score 100 = 6 SD above DMSO; activity score, % at 12 µM; 300,000 compounds, 0.02% hits; AID 1875;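 active = lowest replicate activity score at least 50, where 100 means six control SD above control mean; inconclusive = lowest score under 50 but half or more replicates reach 50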;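 also: yeast exposed to compound for 9 h at 30 °C; higher score means more reporter readthrough which indicates perturbed polyadenylation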
CaV13 ICDI inh – Primary screen for inhibitors of IQ motif and Ca2+-dependent inactivation inhibitor domain binding in CACNA1D, Förster resonance energy transfer in living cells, …. inhibition, % at 12.3 µM. HEK cells, CFP/YFP FRET ICDI-IQ, plate reader, 10 min; percent FRET-ratio fall versus neutral wells. AID 743397. 340,000 compounds, 0.098% hits;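 active = mean replicate inhibition of at least 30% and at least 1% of replicates passing that level; inconclusive = only one of the two criteria is met; inactive = neither criterion is met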
Each line names hits and unclear results; the compound was inactive in the other large screens. Hits are enriched below; roughly 4.1% of the tested compounds scored in any of these assays.

CCOC(=O)N1CCN(C(=O)c2ccc3c(=O)n(Cc4ccc(Cl)cc4)c(=S)[nH]c3c2)CC1	none
Cc1ccc2nc(SCC(=O)NCc3ccco3)c(C)cc2c1	ALR H2O2 inh 97.9
COc1ccc(N/N=C(/C(C)=O)N2CCCc3ccccc32)cc1	ALR H2O2 inh 95.9
Cc1nn(C)cc1C(=O)/C=C/c1ccc([N+](=O)[O-])cc1	ALR H2O2 inh 84
CCOC(=O)N1CCN(C(=O)C[C@@H]2C[C@@]3(C(=O)OCC)CCCC=C3N(CCC3=CCCCC3)C2=O)CC1	none (no result: IDE cell inh, ALR H2O2 inh, IDE act, M18AAP inhibitor, PolyA inhibitor)
CC1(C)NC(=O)N(CC(=O)O)C1=O	none
O=c1c2cc3c(cc2[nH]c(=S)n1C1CCN(Cc2ccccc2)CC1)OCO3	ALR H2O2 inh 93
Cc1n[nH]c(=S)n(/N=C/c2cccs2)c1=O	none
Cc1[nH]nc2c1C(c1ccc(F)cc1)C(C#N)=C(N)O2 (centres undefined)	none (no result: CaV13 ICDI inh)
O=C(NNc1ccc(F)cc1)c1c(F)cccc1Cl	M18AAP inhibitor 30
COc1cccc(Oc2cn[nH]c2-c2ccc(O)cc2O)c1	ALR H2O2 inh 80
Cc1ccc(NC(=O)COC(=O)Cc2c[nH]c3ccccc23)cc1	none (no result: IDE cell inh, ALR H2O2 inh, IDE act, M18AAP inhibitor, PolyA inhibitor)
COc1cc(C(=O)n2nc(C)cc2C)ccc1O	ALR H2O2 inh 94.8 (no result: CaV13 ICDI inh)
COc1cccc(N2CCN(C(=O)c3cc(C)oc3C)CC2)c1	ALR H2O2 inh 90.2 (no result: M18AAP inhibitor, PolyA inhibitor)
Cc1c(Cl)cccc1-n1c(SCC(=O)N(C)Cc2ccccc2)nnc1-c1ccncc1	none
CCc1[nH]nc(C(=O)N2CCCC(C(=O)c3cccc(C(F)(F)F)c3)C2)c1C (centres undefined)	none
O=C(O)c1ccccc1CSc1nc2ccccc2o1	none
N=c1c(S(=O)(=O)c2ccccc2)cc2c(=O)n3ccccc3nc2n1Cc1ccco1	none (no result: CaV13 ICDI inh)
O=C(O)Cc1sc(-c2cccnc2)nc1-c1ccc(Br)cc1	none
O=C(c1ccc(Br)cc1)c1cc2ccc(O)cc2oc1=O	ALR H2O2 inh 96.8
C=C(C)C(=O)Nc1ccc(NC(C)C)cc1	ALR H2O2 inh 99
CC(=O)Nc1cc(-c2ccccc2)ccc1O	ALR H2O2 inh 99
CC(=O)Nc1cc(Br)ccc1O	none
CC(CN(C)C)CN1c2ccccc2Sc2ccccc21 (centres undefined)	ALR H2O2 inh 99 (no result: M18AAP inhibitor, PolyA inhibitor)
O=[N+]([O-])c1ccc(C(=S)N2CCN(c3ccc(F)cc3)CC2)cc1	none
CCC(Sc1nc2ccc(N)cc2s1)C(=O)Nc1nccs1 (centres undefined)	ALR H2O2 inh 99
COc1ccc(Cc2c(O)nc(SCC(=O)c3ccc(OC)cc3)[nH]c2=O)cc1	ALR H2O2 inh 98.2
CC(=O)c1ccc(NC(=O)CCCCCn2nnc3ccccc3c2=O)cc1	none
COc1cc(-c2cc(OC)c3c(C)oc(C)c3c(=O)c2)ccc1O	ALR H2O2 inh 90.9
CCOc1ccccc1NC(=O)CSc1nnc(-c2ccccn2)n1Cc1ccco1	none
O=C1CC(SCc2nc3ccccc3[nH]2)C(=O)N1c1cccc(Cl)c1 (centres undefined)	ALR H2O2 inh 98
NC(=O)Cn1cc(/C=N\NS(=O)(=O)c2ccc(Cl)cc2)c2ccccc21	IDE act 24
Cc1ccsc1/C=N/Nc1nc(Cl)c(Cl)cc1Cl	none
COc1ccccc1NC1CCCCC1NS(=O)(=O)c1ccc(C)cc1 (centres undefined)	none (no result: IDE cell inh, ALR H2O2 inh)
CC(CN1c2ccccc2Sc2ccccc21)N(C)C (centres undefined)	ALR H2O2 inh 99
Cn1c(-c2ccccc2)n[nH]c1=S	ALR H2O2 inh 93
Cc1c(/C=N/Nc2ccc([N+](=O)[O-])cn2)c2ccccc2n1Cc1ccccc1	none
O=C(NCC(=O)N1CCN(c2ccccc2)CC1)c1cccs1	ALR H2O2 inh 96.1
Nc1ccc(S(N)(=O)=O)cc1N	ALR H2O2 inh 84.4
O=C(Cc1ccc(Cl)cc1)NNC(=S)NC(=O)c1cccs1	ALR H2O2 inh 98
Cc1cccc(-c2n[nH]c(=S)n2C)c1	none
O=C(CN1CC[n+]2c(-c3cccs3)csc21)c1ccc(Br)cc1	ALR H2O2 inh 98.4
COc1cc(SC)ccc1C(=O)N1CCN(c2ccccc2)CC1	none (no result: IDE act)
CC(C)COP(=O)(OCC(C)C)C(O)c1ccc(N(C)C)cc1 (centres undefined)	ALR H2O2 inh 92
CC(C)Cn1c(-c2ccc(Br)cc2)c[nH]c1=S	ALR H2O2 inh 97
CCOC(=O)C1=C(COC(=O)c2ccc(OC)c(S(=O)(=O)N3CCOCC3)c2)NC(=O)NC1C (centres undefined)	none (no result: IDE cell inh, ALR H2O2 inh, M18AAP inhibitor, PolyA inhibitor)
CC1Cc2ccccc2N1C(=O)CSc1nnc(Cn2nnc3ccccc32)n1C (centres undefined)	none
Cc1ccc(S(=O)(=O)NCCOC(=O)Nc2sc(=S)n(C)c2C)cc1	none
O=C(CSc1nc(=O)n(CCCN2CCOCC2)c2c1CCCC2)Nc1ccccc1Cl	none (no result: M18AAP inhibitor)
O=C(C1CCCCC1)N1CCN=C1SCc1cccc([N+](=O)[O-])c1	ALR H2O2 inh 100
COc1ccc(-c2nc(CSCC(=O)NC3CCN(Cc4ccccc4)CC3)c(C)o2)cc1OC	ALR H2O2 inh 98.9
CC(C)(C)NC(=O)CN(C(=O)C(=O)Nc1ccc2c(c1)OCCO2)N1CCOCC1	none
CCOC(=O)CCCCC1C(CCCC(=O)OCC)C=NN1C (centres undefined)	none (no result: IDE cell inh, ALR H2O2 inh, M18AAP inhibitor, PolyA inhibitor)
COc1ccc(CC(=O)Nc2sc3c(c2C(N)=O)CCCC3)cc1	none
Cc1nnc(SCC(=O)Nc2ccc3c(c2)OCO3)n(N)c1=O	ALR H2O2 inh 94
CC(C)OCCCn1c(=NC(=O)c2cccs2)c(C#N)cc2c(=O)n3ccccc3nc21	none (no result: ALR H2O2 inh, IDE act)
CCSc1nnc(NC(=O)CSc2nc3c(c(=O)n2C)SC(C)C3)s1 (centres undefined)	none (no result: CaV13 ICDI inh)
Nc1ccc(O)cc1	none (no result: IDE act, M18AAP inhibitor, CaV13 ICDI inh)
COc1cccc(/C=C2\SC(N3CCCC(C)C3)=NC2=O)c1OC (centres undefined)	ALR H2O2 inh 97
c1ccc(-c2noc(CSc3nc4ccccc4o3)n2)cc1	ALR H2O2 inh 86
CC1CCCCC1NC(=O)Cn1ncc2ccccc21 (centres undefined)	ALR H2O2 inh 97.5
Cc1ccc2nc(SCC(=O)N/N=C/c3ccc(C(=O)O)cc3)cc(C)c2c1	ALR H2O2 inh 97.8

Source: PubChem BioAssay
